# Where a name gives a salt, the structure may show the parent alone.
# What was measured:
# U-2932 [1] = test: growth inhibition by drug alone (1 - RLU/untreated control) (fraction); higher = stronger inhibition; settings: 177Lu-lilotomab satetraxetan 0 ug/ml
# Procedure, shortened: (§1)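 Growth inhibition was calculated from RealTime-Glo RLU against untreated no-drug wells. Values equal 1 − RLU/mean of 48 untreated no-drug wells per plate, read daily from day 3 after 1 h at 37°C. RIVA and U-2932 cells, with or without 18 h pretreatment by a radiolabelled anti-CD37 antibody conjugate (~600 MBq/mg; 0.5 µg/ml RIVA, 1 µg/ml U-2932), were washed and plated at 3,000 cells/well on compound-printed plates at 10/100 nM (RIVA) or 10/1,000 nM (U-2932).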
# RIVA [2] = test: as above; settings: 177Lu-lilotomab satetraxetan 0 ug/ml
# Procedure, shortened: as §1
# U-2932 [3] = test: growth inhibition by drug plus 177Lu-lilotomab satetraxetan (1 - RLU/untreated control) (fraction); higher = stronger inhibition; settings: 177Lu-lilotomab satetraxetan 1 ug/ml
# Procedure, shortened: as §1
# RIVA [4] = test: as above; settings: 177Lu-lilotomab satetraxetan 0.5 ug/ml
# Procedure, shortened: as §1
Structure (SMILES),"growth inhibition by drug alone (U-2932 [1]; 10 nM, time (day): 3)","growth inhibition by drug alone (U-2932 [1]; 10 nM, time (day): 4)","growth inhibition by drug alone (U-2932 [1]; 10 nM, time (day): 5)","growth inhibition by drug alone (U-2932 [1]; 10 nM, time (day): 6)","growth inhibition by drug alone (U-2932 [1]; 1000 nM, time (day): 3)","growth inhibition by drug alone (U-2932 [1]; 1000 nM, time (day): 4)","growth inhibition by drug alone (U-2932 [1]; 1000 nM, time (day): 5)","growth inhibition by drug alone (U-2932 [1]; 1000 nM, time (day): 6)","growth inhibition by drug alone (RIVA [2]; 10 nM, time (day): 3)","growth inhibition by drug alone (RIVA [2]; 10 nM, time (day): 4)","growth inhibition by drug alone (RIVA [2]; 10 nM, time (day): 5)","growth inhibition by drug alone (RIVA [2]; 10 nM, time (day): 6)","growth inhibition by drug alone (RIVA [2]; 100 nM, time (day): 3)","growth inhibition by drug alone (RIVA [2]; 100 nM, time (day): 4)","growth inhibition by drug alone (RIVA [2]; 100 nM, time (day): 5)","growth inhibition by drug alone (RIVA [2]; 100 nM, time (day): 6)","growth inhibition by drug plus 177Lu-lilotomab satetraxetan (U-2932 [3]; 10 nM, time (day): 3)","growth inhibition by drug plus 177Lu-lilotomab satetraxetan (U-2932 [3]; 10 nM, time (day): 4)","growth inhibition by drug plus 177Lu-lilotomab satetraxetan (U-2932 [3]; 10 nM, time (day): 5)","growth inhibition by drug plus 177Lu-lilotomab satetraxetan (U-2932 [3]; 10 nM, time (day): 6)","growth inhibition by drug plus 177Lu-lilotomab satetraxetan (U-2932 [3]; 1000 nM, time (day): 3)","growth inhibition by drug plus 177Lu-lilotomab satetraxetan (U-2932 [3]; 1000 nM, time (day): 4)","growth inhibition by drug plus 177Lu-lilotomab satetraxetan (U-2932 [3]; 1000 nM, time (day): 5)","growth inhibition by drug plus 177Lu-lilotomab satetraxetan (U-2932 [3]; 1000 nM, time (day): 6)","growth inhibition by drug plus 177Lu-lilotomab satetraxetan (RIVA [4]; 10 nM, time (day): 3)","growth inhibition by drug plus 177Lu-lilotomab satetraxetan (RIVA [4]; 10 nM, time (day): 4)","growth inhibition by drug plus 177Lu-lilotomab satetraxetan (RIVA [4]; 10 nM, time (day): 5)","growth inhibition by drug plus 177Lu-lilotomab satetraxetan (RIVA [4]; 10 nM, time (day): 6)","growth inhibition by drug plus 177Lu-lilotomab satetraxetan (RIVA [4]; 100 nM, time (day): 3)","growth inhibition by drug plus 177Lu-lilotomab satetraxetan (RIVA [4]; 100 nM, time (day): 4)","growth inhibition by drug plus 177Lu-lilotomab satetraxetan (RIVA [4]; 100 nM, time (day): 5)","growth inhibition by drug plus 177Lu-lilotomab satetraxetan (RIVA [4]; 100 nM, time (day): 6)"
COc1cc([C@@H]2c3cc4c(cc3[C@@H](O[C@@H]3O[C@@H]5CO[C@@H](C)O[C@H]5[C@H](O)[C@H]3O)[C@H]3COC(=O)[C@H]23)OCO4)cc(OC)c1O [Etoposide (VP-16)],-0.0657,-0.0505,-0.0531,-0.0136,0.738,0.843,0.913,0.949,-0.26,-0.276,-0.302,-0.423,-0.0322,0.0869,0.148,0.202,-0.108,-0.0574,-0.0473,0.0279,0.823,0.901,0.945,0.969,0.345,0.51,0.549,0.556,0.681,0.776,0.816,0.845
COc1cccc2c1C(=O)c1c(O)c3c(c(O)c1C2=O)C[C@@](O)(C(C)=O)C[C@@H]3O[C@H]1C[C@H](N)[C@H](O)[C@H](C)O1 [Daunorubicin HCl (Daunomycin HCl)],0.144,0.147,0.0841,0.0306,0.971,0.975,0.98,0.983,0.109,0.134,0.15,0.0495,0.569,0.743,0.857,0.915,0.21,0.265,0.341,0.415,0.978,0.982,0.984,0.987,0.833,0.844,0.868,0.902,0.87,0.915,0.94,0.96
COc1cc2/c(=N/c3ccc(Br)cc3F)nc[nH]c2cc1OCC1CCN(C)CC1 [Vandetanib (Zactima)],-0.05,-0.0325,-0.0228,0.016,-0.236,-0.171,-0.167,-0.12,-0.203,-0.201,-0.23,-0.529,-0.273,-0.353,-0.318,-0.441,-0.0662,-0.0404,-0.009,0.0527,-0.276,-0.164,-0.119,-0.041,0.331,0.49,0.516,0.535,0.268,0.377,0.373,0.355

# — the supplement of paper PMC6897291
